These results are taken from PubChem BioAssay AID504332 (National Center for Advancing Translational Sciences (NCATS), 2011).

Hit rate of the full screen: of about 350,000 compounds, about 31,000 (8.9%) were called active. Inconclusive results (about 15%) are left out. Shown is part of a subset that was picked to be rich in actives. Entries that show only a call come without a potency. Unmarked numbers belong to inactive results. Calls come from the whole dose curve; as a rule, active = well fitted inhibition curve with a large enough effect; inconclusive = small, poorly fitted or top-dose-only effect; inactive = no such curve, though single readings can be large or run the other way.
Potency is the fitted concentration of half-maximal effect.

Histone-lysine N-methyltransferase EHMT2 (Homo sapiens), sequence (Q96KQ7 913-1193 limits assumed): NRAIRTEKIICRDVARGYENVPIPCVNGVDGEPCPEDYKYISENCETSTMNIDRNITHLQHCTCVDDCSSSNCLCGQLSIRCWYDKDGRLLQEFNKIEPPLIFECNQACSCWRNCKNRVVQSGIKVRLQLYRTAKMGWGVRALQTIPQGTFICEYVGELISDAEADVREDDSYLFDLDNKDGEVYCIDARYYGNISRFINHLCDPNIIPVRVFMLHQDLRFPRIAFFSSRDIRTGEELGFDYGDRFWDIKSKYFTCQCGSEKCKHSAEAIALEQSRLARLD

The assay addresses Histone-lysine N-methyltransferase EHMT2 (Homo sapiens) (UniProt Q96KQ7). As to the kind of experiment: qHTS Assay for Inhibitors of Histone Lysine Methyltransferase G9a. Note: nearly all actives have a fitted effect of over 75% in size. To be noted: G9a H3K9 monomethylation, AlphaScreen, 2 h; series mostly up to 59 µM. An outline of the steps: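 Compounds were preincubated with 20 nM G9a for 15 min, after which biotinylated H3K9 peptide (500 nM) and SAM (20 uM) started a 2 h room-temperature reaction. Monomethylated product was quantified by antibody-based AlphaScreen chemiluminescence.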
Background: qHTS replaces the single test concentration by a dilution series.
With `Nc1ncc(S(=O)(=O)Nc2ccc(OC(F)(F)F)cc2)cn1`, the Potency result is “inactive”.

`Cn1c(SCC(=O)NC2CCCCC2)nnc1-c1ccc(N)cc1`: the activity, negative = inhibition is -1.06% [at 102 µM]. Still for that read-out and setting: for `C=C(C)CNc1cc(S(=O)(=O)N2CCOCC2)ccc1Oc1ccccc1` the value was 21.5% [at 12.7 µM]. For the compound `CCOc1ccc(CCNC(=O)CN(c2ccc(C)cc2)S(=O)(=O)N(C)C)cc1OCC`, the Potency entry is “inactive”.

`COc1ccc(CCNC(=O)c2ccc3c(c2)nc(C)n3-c2ccc(Br)cc2)cc1OC`: the Potency result was “inactive”. On the same count and under the same terms, for `CC(=O)c1cc2c(cc1NC(=O)Cn1nc(-c3ccc(F)cc3)ccc1=O)OCO2` the value was “inactive”; for `CN(Cc1nc2ccccc2s1)C(=O)c1ccc(F)cc1`, “inactive”; for `NC(=O)CCN1CCN(S(=O)(=O)/C=C/c2ccccc2)CC1`, “inactive”. For `COC(=O)[C@H](C)[C@H]1C[C@]1(C)[C@H](NC(=O)OCc1ccccc1)c1ccccc1`, the Potency result was “inactive”. The same measure, in the same setting: for `O=C(c1cccs1)N1CCC(c2nc3ccccc3s2)CC1` the value was 39.8 µM (active).

Turning to `Cc1cc(NC(=O)COc2ccc([N+](=O)[O-])cc2)no1`, the activity, negative = inhibition was -2.93% [at 12.7 µM]. Regarding `COc1ccccc1CNC(=O)c1ccccc1NC(=O)c1nsc2ccccc12`, the Potency entry was “inactive”. With `CCC(=O)c1ccc(OC(=O)/C=C/c2cc(OC)c(OC)c(OC)c2)cc1`, the Potency entry is “inactive”.

`O=C(NCc1ccccc1Cl)C1CCC(CNc2c(N3CCCCC3)c(=O)c2=O)CC1` (centres undefined): the activity, negative = inhibition was 22.5% [at 102 µM]. Still for that read-out and setting: for `COc1ccc(C(=O)NCc2nnc(SCCOc3ccccc3)n2C)cc1` the value was 13.9% [at 12.7 µM].

Take `COc1ccc(C2CC(c3ccccc3)=NN2C(=O)COC(=O)COc2ccccc2)cc1` (centres undefined): the Potency result was “inactive”. As for `O=C(O)CCc1nc2cc(Cl)ccc2n(Cc2ccccc2)c1=O`, the Potency was 50.1 µM (active). As for `O=C(Cc1ccccc1Cl)N1CCOCC1`, the Potency entry was “inactive”. Same read-out and setting: for `O=C(Cn1ccc2cc(S(=O)(=O)N3CCCC3)ccc21)NCc1ccccc1` the value was “inactive”; for `C/C(=N\NC(=O)c1nc(C)cc(C)n1)c1ccccc1`, “inactive”. Turning to `CCn1nc(C(=O)OCC(=O)N2c3ccccc3CC2C)c2ccccc2c1=O` (centres undefined), the Potency entry is “inactive”.

As for `COc1cccc(NC(=O)CN(C)C(=O)CSC(=S)N2CCCC2)c1`, the Potency was 14.1 µM (active). In the case of `CSc1ncc(Cl)c(C(=O)Nc2ccc(S(=O)(=O)N3CCCC(C)C3)cc2)n1` (centres undefined), the Potency entry is “inactive”.

`CN(CC(=O)Nc1ccc(Cl)c(C(F)(F)F)c1)C(=O)CCC(=O)c1ccccc1`: the Potency entry was “inactive”. With `Nc1nnnn1/N=C/c1cc([N+](=O)[O-])ccc1O`, the Potency result was “inactive”. With `CC(C(=O)N1CCN(c2ccccc2F)CC1)c1ccc([N+](=O)[O-])cc1` (centres undefined), the activity, negative = inhibition is 13.1% [at 0.501 µM].

On to `CC1=CC(C)(C)Nc2ccc(OC(=O)C(Cc3ccccc3)N3C(=O)C4CCCCC4C3=O)cc21` (centres undefined), for which the Potency was 50.1 µM (active). `COc1ccc(OCC(=O)Nc2cccc(C(=O)OCc3cc(=O)n4nc(C)sc4n3)c2)cc1`: the Potency entry was “inactive”. Turning to `CCOC(=O)c1ccc(NC(=O)c2csc3c2CCCCC3)cc1`, the Potency result is “inactive”.

Turning to `C/C(Cn1nnc2ccccc21)=N\OC(=O)c1cc(F)c(F)cc1Cl`, the Potency result was “inactive”. The same measure, in the same setting: for `CN1CCN(c2ccc(S(=O)(=O)Nc3ccccc3)cc2[N+](=O)[O-])CC1` the value was “inactive”.

As to `Cc1ccc(N2C(=O)S/C(=C/c3cn(C)c4ccccc34)C2=O)cc1`, the Potency result was “inactive”. Same read-out and setting: the value for `Cc1cccc(C2CC(=O)Oc3c2c(=O)n(C)c2ccccc32)c1` (centres undefined) was “inactive”; that for `Cc1cccc(-c2nc(SCC(=O)Nc3cc(C)on3)c3c(=O)n(C)c(=O)n(C)c3n2)c1` was “inactive”.

As for `CCN(CC)CCOCCOc1ccc(Cl)c2ccccc12`, the activity, negative = inhibition is -33.6% [at 102 µM].

Take `CCN(CC)c1ccc2oc(=O)c(C)nc2c1`: the Potency is 11.2 µM (active). Still for that read-out and setting: for `COc1cc([N+](=O)[O-])ccc1NC(=O)COC(=O)CCOc1ccc(C)cc1` the value was “inactive”. For `COc1ccc2c(c1)c(=O)c(C(=O)c1ccccc1)cn2CC(=O)Nc1ccc2c(c1)OCCO2`, the Potency entry is “inactive”.

For the compound `COc1ccc(Cc2nc3ccc(C(=O)NCc4ccccc4C)cc3o2)cc1`, the Potency result was “inactive”. On the same count and under the same terms, for `CCSc1nc(O)c(C(c2cccc(OC)c2)c2c(O)nc(SCC)[nH]c2=O)c(=O)[nH]1` the value was 70.8 µM (active). On to `O=S(=O)(c1ccc2nc(NCc3ccccc3Cl)ccc2c1)N1CCCCC1`, for which the Potency is 7.94 µM (active). On the same count and under the same terms, for `CC(C)(C)c1ccc(C(=O)NCCC(=O)NCc2ccco2)cc1` the value was 44.7 µM (active); for `O=C(c1cccc(Cl)c1)N1CCN(CCc2ccncc2)CC1`, “inactive”; for `CC(C)NC(=O)CSc1ccccc1C(=O)NCc1ccc2c(c1)OCO2`, “inactive”.

As for `Cc1ccc(OCC(=O)Nc2ccccc2C(=O)NC2CC2)cc1C`, the Potency result is “inactive”. Still for that read-out and setting: for `COc1cc(Nc2nc3ccc(Cl)cc3n3cnnc23)cc(OC)c1OC` the value was “inactive”. In the case of `CCOc1cc(/C=N/NC(=O)c2cccc(S(=O)(=O)N3CCOCC3)c2)ccc1OCC(=O)N(C)C`, the Potency entry is “inactive”. On the same count and under the same terms, for `O=C(OCC(=O)N1CCCCCC1)c1cnc(Cl)c(Cl)c1` the value was “inactive”. The same measure, in the same setting: for `COc1ccc(C2C3=C(CCCC3=O)N(CC(=O)O)C3=C2C(=O)CCC3)cc1` the value was “inactive”; for `CC(C)(C)c1ccc(S(=O)(=O)N2CCN(C(=O)c3ccc4c(c3)C(=O)N(Cc3ccncc3)C4=O)CC2)cc1`, “inactive”; for `COc1ccc(N(C)C(=O)C2CCN(S(=O)(=O)c3cc(Br)cc4c3N(C(C)=O)CC4)CC2)cc1`, “inactive”. For the compound `COc1cc(SC)ccc1C(=O)N(Cc1ccccc1)c1ccccc1`, the activity, negative = inhibition was 55.7% [at 102 µM]. With `O=Cc1c(Nc2ccccc2Cl)nc2ccccn2c1=O`, the activity, negative = inhibition is 5.69% [at 0.501 µM]. Regarding `Cc1ccc(CC2(O)CCN(CCOc3ccc(O)cc3)CC2)cc1`, the Potency result was “inactive”. `CCOC(=O)C1=C(c2ccc(OC)cc2)C(=O)c2ccccc2C1=O`: the Potency is 31.6 µM (active).

For the compound `CCNS(=O)(=O)c1cc(-c2nnc(Nc3cccc(C(F)(F)F)c3)c3ccccc23)ccc1C`, the Potency result was “inactive”.

Take `Nc1ccn(CC(=O)N2CCN(c3ccccn3)CC2)c(=O)n1`: the activity, negative = inhibition is -0.804% [at 0.501 µM]. The same measure, in the same setting: the value for `CCC(=O)Nc1sc(C(=O)N2CCCCC2)c(C)c1C#N` was -5.42% [at 102 µM]. With `O=C(CCN1C(=O)C2C3C=CC(C3)C2C1=O)Nc1ccccc1F` (centres undefined), the Potency entry was “inactive”.
